# Tested on: DYRK1B
# 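Also: kd values determined as follow-up on hits from a single-replicate KINOMEscan panel screen.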
row,Structure (SMILES),Kd [nM]
1,COc1ccc(Nc2nccc(N3CCC(NC(=O)c4cccc(NC(C)=O)c4)C3)n2)cc1 (stereo not drawn) [GSK1379732],> 10000
2,Cc1cc(N2CCC(NS(=O)(=O)c3ccc(F)cc3)CC2)nc(Nc2cccc(C#N)c2)n1.O=C(O)C(F)(F)F [GSK1653537],2800
3,Nc1n[nH]c2nnc(-c3ccccc3)cc12 [SB-517389],7000
4,CC(C)(C)OC(=O)NC1CCCN(c2cc(-c3ccc4c(N)n[nH]c4c3)nc(N)n2)C1 (stereo not drawn) [GSK2286096],> 10000

# Tested on: EGFR
row,Structure (SMILES),Kd [nM]
1,Fc1cccc(COc2ccc(Nc3ncnc4sc(-c5ccc[nH]5)cc34)cc2Cl)c1 [GW707818],2.6
2,Fc1cccc(COc2ccc(Nc3ncnc4cc[nH]c34)cc2Cl)c1,1.3
3,CS(=O)(=O)CCNCc1ccc(-c2ccc3ncnc(Nc4ccc(OCc5ccccc5)c(Cl)c4)c3c2)o1.Cl [GW574783],0.82
4,O=C(CCO)NCCn1ccc2ncnc(Nc3ccc(Oc4cccc(C(F)(F)F)c4)c(Cl)c3)c21,2.3
5,COc1cc2c(Nc3cccc(NC(=O)c4ccccc4)c3)ncnc2cc1OCCCN1CCOCC1 [GSK223810],1400
6,COc1cc2ncnc(Nc3ccc(OCc4ccccc4Br)c(Cl)c3)c2cc1OC.Cl [GI261590],2.4
7,CS(=O)(=O)CCNCc1nc(-c2ccc3ncnc(Nc4ccc(OCc5cccc(F)c5)c(Cl)c4)c3c2)cs1.Cl [GW583340],0.69
8,Cl.O=S(=O)(c1cccc(F)c1)c1ccc(Nc2ncnc3cc(Br)sc23)cc1Cl [GSK306886],61
9,Oc1ccc2ncnc(Nc3ccc(OCc4ccccc4)cc3)c2c1 [GI262866],9.3
10,Cl.c1ccc(Cn2ccc3cc(Nc4ncnc5ccccc45)ccc32)cc1 [GW275568],5
11,Cl.c1ccc(Cn2ncc3cc(Nc4ncnc5ccccc45)ccc32)cc1 [GW273749],7.6
12,N#Cc1ccc(Oc2ccc(Nc3ncnc4cc[nH]c34)cc2Cl)cc1,97
13,Clc1cc(Nc2ncnc3cc[nH]c23)ccc1OCc1ccccn1,8.4
14,Cn1ccc2ncnc(Nc3ccc(Oc4cccc(Cl)c4)c(Cl)c3)c21,4.3
15,NC(=O)c1sc(-n2cnc3ccccc32)cc1OCc1ccccc1F [GSK1024306],1300
16,OCCOCCn1ccc2ncnc(Nc3ccc(Oc4cccc(Cl)c4)c(Cl)c3)c21,8.5
17,Cl.Fc1ccccc1COc1ccc(Nc2ncnc3ccc(-c4nnc(C(F)(F)F)o4)cc23)cc1Cl [GW424170],43

# Tested on: EPHA3
row,Structure (SMILES),Kd [nM]
1,O=c1cc(N2CCOCC2)nc2n(Cc3cccc(Cl)c3)ccn12 [GSK2296823],> 10000
2,CCn1c(-c2ccncc2)nc2cnccc21 [SB-735216],> 10000
3,Cl.Cn1ccc(-c2cccc(Nc3ccnc4cc(-c5nccs5)ccc34)c2)n1 [GW525701],> 10000

# Source: publication PMC5540273 (PLoS ONE, 2017)
